Compound activity as filed in PubChem BioAssay.
ATXN viability = cell viability loss in ATXN counter-screen; AID 651635; 0.49% of 400,000 active; Potency, µM (highest dose often 56.7 µM), most hits filed as cytotoxic; S2 cells (HEK-293 line with an ATXN2-luciferase reporter) viability, CellTiter-Fluor protease fluorescence, 24 h; further: nearly all actives have a fitted effect of over 40% in size
TGFb inhibitor = TGF-b pathway inhibition | 1.2% of 410,000 active | HepG2 CAGA-GFP TGF-b/SMAD3 reporter, GFP fluorescence, 18 h; TGF-beta stimulated, 500 pg/mL final | Potency, µM (series often up to 46.1 µM), inactives show at the top dose activity, negative = inhibition, hits mostly inhibitors | AID 588855; further: on the % scale 0 is the no-effect control and ±100 the full control effect; nearly all actives have a fitted effect of over 65% in size
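Inhibition of TGF-beta-driven CAGA-GFP reporter expression in HEPG2 cells is measured by cellular GFP fluorescence after 18 h stimulation with 500 pg/mL recombinant TGF-beta in 1% FBS medium at 37 degrees C.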
ATXN2 expr inh = reduces ATXN2 reporter expression in HEK-293 cells. AID 1745845. Potency, µM (titrated, usually from 57 µM), without a hit: at the top dose activity change, negative = inhibition, most hits filed as inhibitors. HEK-293 ATXN2-luciferase reporter, luminescence, 24 h. 0.72% of 360,000 active; further: on the % scale 0 is the no-effect control and ±100 the full control effect; nearly all actives have a fitted effect of over 55% in size
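ATXN2-luciferase reporter cells (luciferase flanked by upstream and downstream ATXN2 gene portions) were treated 24 h at 37 °C with compounds at up to 57 uM. SteadyGlo luminescence gave expression; GF-AFC fluorescence gave viability.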
Nrf2 inh = blocks Nrf2 signaling; Potency, µM (titrated, usually from 46 µM), for inactives: at the highest dose activity change, negative = inhibition, usual class: inhibitors; 2.1% of 360,000 active; A549 ARE-Fluc reporter, luciferase luminescence, 18-24 h; AID 504444; further: on the % scale 0 is the no-effect control and ±100 the full control effect; nearly all actives have a fitted effect of over 60% in size
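A549 ARE_Fluc cells (5000/well, 5% FBS OPTI-MEM) pre-incubated 2 h, then treated with compounds 18-24 h at 37C/5% CO2 in concentration-response. CellTiter-Fluor viability read first; BugLite luciferase luminescence after 15 min at room temperature gives Nrf2 activity.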
HepG2 viability = kills HepG2 cells in TGF-b inhibitor counter-screen. HepG2 CAGA-GFP viability, ATP luminescence, 18 h. Potency, µM (doses to about 46.1 µM), for the others: top-dose activity change, negative = cytotoxicity, most hits filed as cytotoxic. 0.76% of 410,000 active
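HepG2 CAGA-GFP cells (1000/well, DMEM with 1% FBS) received compound, then TGF-beta at 500 pg/mL final, and were incubated 18 hours at 37 degrees C. Viability was read by CellTiter-Glo luminescence. Media-only wells were set as complete cell-killing and DMSO as no toxicity.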
A549 tox-1 = A549 cytotoxicity, counter-screen for Nrf2 inhibitors. A549 ARE-Fluc cells, CellTiter-Fluor viability, 18-24 h. Potency, µM (titrated, usually from 46 µM), inactives show at the top dose activity change, negative = cytotoxicity, most hits filed as inhibitors. 0.16% of 390,000 active; further: on the % scale 0 is the no-effect control and ±100 the full control effect
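A549 ARE_Fluc cells in 5% FBS OPTI-MEM were exposed to compounds in concentration-response for 18-24 h at 37 deg C. Viability was read by CellTiter-Fluor fluorescence (Ex 405/Em 525) after 30 min, before the luciferase read.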
FLuc enzyme inh = firefly luciferase inhibition, Nrf2 hit validation. shares compounds with Nrf2 inh. purified firefly luciferase, luminescence inhibition. Potency, µM (highest dose often 57.5 µM), for the others: at the highest dose activity change, negative = inhibition, most hits filed as inhibitors. 4% of 1,400 active; further: on the % scale 0 is the no-effect control and ±100 the full control effect; nearly all actives have a fitted effect of over 65% in size
Target sequence (P08659 whole entry, looked up): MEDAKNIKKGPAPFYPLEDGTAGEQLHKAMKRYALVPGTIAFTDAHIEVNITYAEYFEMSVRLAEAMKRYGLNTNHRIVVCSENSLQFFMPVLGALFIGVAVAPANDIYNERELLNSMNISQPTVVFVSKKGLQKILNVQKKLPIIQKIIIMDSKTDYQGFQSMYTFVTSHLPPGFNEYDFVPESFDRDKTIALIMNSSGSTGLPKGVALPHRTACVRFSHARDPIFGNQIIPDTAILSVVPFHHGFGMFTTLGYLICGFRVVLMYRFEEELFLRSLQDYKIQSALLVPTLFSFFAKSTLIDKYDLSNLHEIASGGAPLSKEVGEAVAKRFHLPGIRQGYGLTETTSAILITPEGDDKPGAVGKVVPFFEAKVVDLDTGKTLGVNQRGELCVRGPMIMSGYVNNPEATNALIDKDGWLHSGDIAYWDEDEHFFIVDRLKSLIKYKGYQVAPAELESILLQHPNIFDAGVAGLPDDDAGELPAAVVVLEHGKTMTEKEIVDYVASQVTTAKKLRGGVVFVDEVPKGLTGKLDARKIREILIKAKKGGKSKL
A549 tox-2 = A549 cytotoxicity, Nrf2 inhibitor counterscreen | shares compounds with Nrf2 inh | A549 ARE-Fluc cells, cytotoxicity counterscreen | Potency, µM (doses to about 46.1 µM), without a hit: at the highest dose activity change, negative = cytotoxicity, hits mostly inhibitors | 2% of 1,400 active;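 further: cells exposed to compounds for 18 to 24 hours; on the % scale 0 is the no-effect control and ±100 the full control effect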
ARE-Fluc inh = reduces Nrf2 ARE reporter signal in A549 cells | 74% of 1,400 active | A549 ARE-firefly luciferase reporter, luminescence | Potency, µM (series often up to 46.1 µM), without a hit: at the top dose activity change, negative = inhibition, hits mostly inhibitors | shares compounds with Nrf2 inh | AID 720524; further: on the % scale 0 is the no-effect control and ±100 the full control effect; nearly all actives have a fitted effect of over 65% in size
* = called active by the depositor; i = inactive; ? = inconclusive; · = no result shown; [ ] = remark or other dose. Rows were chosen to be rich in hits. Some 3.8% of all compounds tested hit in one or more screens of this group. The call rests on the fitted dose curve; in most records, active means well fitted curve in the direction sought with a large enough effect; inconclusive means small, poorly fitted or top-dose-only effect, or another doubt; inactive means no such curve, though single readings can be large; an effect the other way counts as inactive or inconclusive. Potency means the concentration at half of the fitted maximal effect.

SMILES	ATXN viability	TGFb inhibitor	ATXN2 expr inh	Nrf2 inh	HepG2 viability	A549 tox-1	FLuc enzyme inh	A549 tox-2	ARE-Fluc inh
CC(C)CN(CCCNC(=O)c1cn(C)c2ccc(S(=O)(=O)N(C)C3CCCCC3)cc2c1=O)CC(C)C	i	0%	7%	-1%	-36%	-2%	·	·	·
NC(=O)c1c(-c2ccc(Cl)cc2Cl)csc1NC(=O)Cc1ccccc1	i	-21%	-14%	2.6µM*	4%	-14%	-18%	1%	5.2µM*
O=C(CSc1c2c(nc3ccc(Cl)cc13)CCCC2)N1CCN(c2ccc(Cl)cc2)CC1	·	-17%	·	2.9µM*	-41%	?	-1%	?	21µM*
CCOC(=O)c1c(NC(=O)Cn2c(C)nc3ccccc32)sc2c1CCC2	?	-10%	?	5.8µM*	-30%	-4%	1%	-10%	?
Cc1ccc(C(=O)Nc2cccc(C(=O)O)c2)cc1S(=O)(=O)N1CCOCC1	i	-15%	?	-1%	-10%	-2%	·	·	·
COc1ccc(Nc2nc(-c3cccs3)nc3ccccc23)cc1S(=O)(=O)N1CCOCC1	i	?	-4%	9.2µM*	-37%	?	-21%	?	?
O=C(NNC(=O)c1sc2cccc(Cl)c2c1Cl)Nc1ccccc1	i	0%	5%	?	-1%	-14%	·	·	·
CCOC(=O)c1sc(NC(=O)c2cc(-c3ccccc3C)nc3ccccc23)c(C#N)c1C	?	?	0%	4.1µM*	-31%	?	12µM*	?	4.1µM*
CC(C)(C)c1ccc(C(=O)NNC(=O)c2ccc(Cl)cc2)cc1	i	5%	3%	-12%	-3%	0%	·	·	·
C=CC[n+]1c(-c2ccc(C)cc2)csc1Nc1ccc(NC(C)=O)cc1	?	-23%	·	6.5µM*	-9%	-13%	-26%	-8%	6.5µM*
Cc1ccccc1N1Cc2ccccc2C1=O	i	-8%	-10%	·	-14%	·	·	·	·
CC(=O)c1cccc(NS(=O)(=O)c2ccc(C(=O)Nc3ccccc3)cc2)c1	i	?	-21%	7.3µM*	-37%	-4%	-10%	-11%	4.1µM*
COc1ccc2c(c1)CC(C(=O)N1CCC(C(N)=O)CC1)CO2 (centres undefined)	i	-5%	11%	·	-2%	5%	·	·	·
Cc1oc2c(c1C(=O)Nc1ccc(OC(F)(F)F)cc1)C1=NCCN1C=N2	i	6%	1%	24%	-16%	6%	·	·	·
Cc1ccc(OCC(=O)NCCCNC(=O)c2cccnc2)cc1	i	-1%	-8%	1.8µM*	-1%	0%	1%	2%	6%
Cc1ncnc2nc[nH]c12	·	?	·	·	-45%	·	-2%	-28%	5.8µM*
Fc1ccc(Nc2nc3nonc3nc2Nc2cccc(C(F)(F)F)c2)cc1	·	0.71µM*	·	1.5µM*	-109%	8.2µM*	-23%	5.8µM*	1µM*
Cc1ccc2c(c1)N(S(=O)(=O)c1cc(-c3onc(C)c3C)ccc1C)CCO2	i	?	?	8.2µM*	-13%	1%	1%	2%	?
Cn1nc(CC(=O)NC2CCCCC2)c2ccccc2c1=O	i	-16%	1%	?	-6%	2%	·	·	·
CCOC(=O)[C@H]1[C@H]2COc3ccc(Br)cc3[C@@H]2N2C(=O)CN(Cc3ccc(Cl)cc3)C(=O)[C@@]12C	i	0%	11%	-27%	-3%	-4%	·	·	·
COc1cccc(C(=O)CN(C(=O)c2ccc(Cl)c(Cl)c2)N2C(=O)C3CCCCC3C2=O)c1 (centres undefined)	i	-3%	1%	11%	-3%	1%	·	·	·
CN(Cc1ccccc1)C1=CC(=[N+]2CCCCC2)CC(C)(C)C1	i	11µM*	?	4.6µM*	-26%	?	3%	-27%	0.82µM*
CC(=NNc1nc2ccccc2o1)c1ncccn1	?	?	?	3.3µM*	-37%	-20%	19µM*	?	·
c1ccc(CN(CC2=NCCN2)c2ccccc2)cc1	i	37%	-12%	-2%	-6%	2%	·	·	·
C[C@@H]1C[C@H]2[C@@H]3CCC4=CC(=O)C=C[C@]4(C)[C@@]3(F)[C@@H](O)C[C@]2(C)[C@H]1C(=O)CO	i	-20%	1%	0.018µM*	-9%	-1%	3%	-15%	0.015µM*
SMILES	ATXN viability	TGFb inhibitor	ATXN2 expr inh	Nrf2 inh	HepG2 viability	A549 tox-1	FLuc enzyme inh	A549 tox-2	ARE-Fluc inh
CC(=O)/C(C#N)=C1\NC(=O)C(Cc2ccc(C)c(C)c2)S1 (centres undefined)	i	11%	24%	?	-36%	-17%	·	·	·
N#CC(c1nc2ccccc2nc1N1CCCC1)S(=O)(=O)c1ccccc1 (centres undefined)	?	-14%	-2%	?	-22%	?	·	·	·
CCCCCCC[n+]1ccc(C)c2ccccc21	·	?	·	·	-4%	·	2%	-15%	·
Cc1[nH]c2ccccc2c1C(=O)COC(=O)c1ccccc1SCC(=O)N1CCCC1	·	-23%	·	·	0%	·	·	·	·
COc1nnc(-c2ccc(N3CCCCC3)c(NC(=O)c3ccccc3Cl)c2)c2ccccc12	·	?	·	6.5µM*	-6%	-30%	2%	-29%	6.5µM*
Cc1cc(C)c2nc(NNC(=O)c3ccc(S(=O)(=O)N4CCCC(C)C4)cc3)sc2c1 (centres undefined)	i	?	-35%	4.1µM*	-41%	?	-1%	-19%	6.5µM*
CCOC(=O)OCC(=O)C1(O)CCC2C3CCC4=CC(=O)CCC4(C)C3C(O)CC21C (centres undefined)	?	-4%	5%	0.21µM*	4%	-6%	1%	4%	·
